# Assay results reported in the supplement of paper PMC4206467.
# Test system: Perkinsus marinus PRA240
# Experiment: ATP content (proliferation) relative to DMSO control; higher = more parasite growth (less inhibition)
# Conditions: 20 µM; 4 days
# Description: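 Perkinsus marinus PRA240 trophozoites (2-5x10^6 cells/ml, 100 µl, 96-well) were exposed once to MMV Malaria Box compounds at 20 µM (0.1% DMSO) in triplicate. ATP content (ATPlite bioluminescence) was read at day 4 post-exposure and normalised to DMSO + cells control wells (100% activity). Compounds were identified by joining plate and well to the Malaria Box list.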
row,Structure (SMILES),ATP content [%]
1,CCCCCCn1c(=N)n(CC(O)COc2cccc(C)c2)c2ccccc21 (configuration not stated),96.7
2,CCOc1cc2c(cc1OCC)C(c1cc(Cl)c(O)c(OCC)c1)NCC2 (configuration not stated),97.3
3,CCOc1ccc(C=Cc2nc(=O)c3ccccc3o2)cc1,14.6
4,O=C(Nc1ccc(-c2nc3cc4ccccc4cc3[nH]2)cc1)c1cccc(Br)c1,124
5,CC(=O)c1ccc(NC(=O)CSc2nc(-c3ccccc3Cl)ns2)cc1,125
6,COc1ccc(C)c2sc(N(Cc3cccnc3)C(=O)c3ccc(C#N)cc3)nc12,87.4
7,Cc1sc2ncnc(Sc3nc4ccccc4[nH]3)c2c1C,131
8,CN(C)c1ccc(N=Cc2ccc(N3CCOCC3)cc2)cc1,108
9,CCOC(=O)c1cnc2c(CC)cccc2c1O,80.1
10,COc1ccc(CCNC(=O)c2cc(S(=O)(=O)N3CC(C)CC(C)C3)ccc2Sc2ccc(F)cc2)cc1OC (configuration not stated),160
11,Clc1cc(Br)ccc1-c1ccc(CNCC2CCNCC2)o1,243
12,COc1ccc(C(=O)NC(c2ccc(Cl)cc2Cl)c2cc(Cl)c3cccnc3c2O)cc1 (configuration not stated),96.4
13,Nc1ccc(-c2nc3cc(Oc4ccc(Oc5ccc6[nH]c(-c7ccc(N)cc7)nc6c5)cc4)ccc3[nH]2)cc1,74.1
14,CCOc1ccc2nc(C)cc(Nc3ccc(Br)cc3)c2c1,3.75
15,CCCCN(CCCC)S(=O)(=O)c1ccc(NC(=O)c2ccco2)cc1,43.3
16,CC(C)(C)c1ccc(C(=O)Nc2nc3ccccc3s2)cc1,57
17,Cn1c(C(=O)c2cccc3ccccc23)nc2ccccc21,55.5
18,N=c1n(CCN2CCCCC2)c2ccccc2n1CC(=O)c1ccc(Cl)c(Cl)c1,111
19,COc1ccc(CCN2C(=O)c3[nH]nc(-c4cc(Cl)c(C)cc4O)c3C2c2ccccc2F)cc1 (configuration not stated),91.4

row,Structure (SMILES),ATP content [%]
1,COc1cc(C(=O)ON=C(N)Cc2cccc3ccccc23)cc(OC)c1OC,87.4
2,Cc1ccc(C2CC(C(F)(F)F)n3nc(C(=O)N4CCN(C(c5ccccc5)c5ccccc5)CC4)cc3N2)cc1 (configuration not stated),144
3,Nc1ccn(C2O[C@H](CO)[C@@H](O)[C@H]2O)c(=O)n1 (some centres not stated),132
4,COc1ccc2c(c1OC)C(=O)N1c3ccccc3N=C(c3ccc(C)cc3)CC21 (configuration not stated),155
5,CC(C)(C)c1ccc2c(c1)CN(Cc1ccc(Cl)cc1)CO2,107
6,COc1ccc2nc(C)cc(Nc3ccccc3O)c2c1,163
7,CCN1CCN(c2c(C(=O)c3ccccc3)cnc3cc(OC)c(OC)cc23)CC1,199
8,CCOC(=O)C1=CN(C)C=C(C(=O)OCC)C1c1cc(Br)c(OCC)c(OC)c1,121
9,O=C(CSc1ccc2nnc(-c3cccc(F)c3)n2n1)Nc1ccc2c(c1)OCO2,102
10,CCc1ccc(CNCC(O)c2ccccc2)cc1 (configuration not stated),60.8
11,O=c1cc(NC2CCN(CCCc3ccccc3)CC2)c2cc(Cl)ccc2o1,167
12,O=C1CC(O)(C(F)(F)C(F)(F)F)Oc2ccccc21 (configuration not stated),34.8
13,Cc1c(C)n(Cc2ccc(F)cc2)c2ccc(C(=O)NCc3ccco3)cc12,111
14,CCOc1ccc(CCNC(=O)c2cccs2)cc1OCC,67.6
15,Clc1ccc2[nH]c3c(NCCCN4CCOCC4)ncnc3c2c1,163
16,Cc1ccc(CN2CCC(C(=O)Nc3ccc(-c4cc5ccccc5[nH]4)cc3)CC2)o1,83.4
17,CCCc1c(C)nc2ccccc2c1O,28.8
18,COc1ccc(C(O)(CCC(C)C)C(CN2CCOCC2)c2ccc(Cl)cc2)cc1 (configuration not stated),91.9
